The values that follow come from PMC7862700, “An all-to-all approach to the identification of sequence-specific readers for epigenetic DNA modifications on cytosine”.

What all share (assay): DAPPL (digital affinity profiling via proximity ligation, sequencing); 10 mM Tris-HCl pH 7.5, 50 mM NaCl, 1 mM DTT, 4% glycerol, room temperature, 30 min; GST-TFs on glutathione beads, 16-mer random dsDNA library, 0.1% formaldehyde crosslink after washing; high values mean tight binding
One assay concerns the target T1, FLI1 (Homo sapiens, UniProt Q01543 1-452).
T1 sequence: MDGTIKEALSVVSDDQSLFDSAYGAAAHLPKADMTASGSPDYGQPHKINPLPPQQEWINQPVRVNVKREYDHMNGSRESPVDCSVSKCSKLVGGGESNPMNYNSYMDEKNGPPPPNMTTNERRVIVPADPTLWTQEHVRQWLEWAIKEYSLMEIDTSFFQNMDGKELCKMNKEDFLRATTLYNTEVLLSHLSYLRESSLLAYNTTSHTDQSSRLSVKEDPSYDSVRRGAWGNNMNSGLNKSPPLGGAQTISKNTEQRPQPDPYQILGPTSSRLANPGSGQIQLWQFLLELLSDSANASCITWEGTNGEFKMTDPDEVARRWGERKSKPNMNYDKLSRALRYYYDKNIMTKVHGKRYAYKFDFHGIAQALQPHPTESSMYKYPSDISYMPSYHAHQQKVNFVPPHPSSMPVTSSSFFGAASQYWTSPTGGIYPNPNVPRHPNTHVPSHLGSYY
The following applies: protein: recombinant; tags: N-terminal GST; dsDNA, one strand shown. The gist of the method: (§1)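 Binding signal is each hexamer's read frequency for a factor divided by its frequency in the tag-only sample. The factors were GST-fused human transcription factors from yeast, captured on glutathione beads, DNA-barcoded and pooled with that sample. Pools were incubated with 200 nmole of a random double-stranded 16-mer DNA library in Tris/NaCl/DTT/glycerol buffer at room temperature for 30 min, then washed, crosslinked with 0.1% formaldehyde, proximity-ligated with BsaI/T4 ligase (1 h, 37 °C), PCR-amplified and sequenced on an Illumina NextSeq500.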

For another assay, the target named is T2, ELK1 (Homo sapiens, UniProt P19419 1-428).
T2 sequence: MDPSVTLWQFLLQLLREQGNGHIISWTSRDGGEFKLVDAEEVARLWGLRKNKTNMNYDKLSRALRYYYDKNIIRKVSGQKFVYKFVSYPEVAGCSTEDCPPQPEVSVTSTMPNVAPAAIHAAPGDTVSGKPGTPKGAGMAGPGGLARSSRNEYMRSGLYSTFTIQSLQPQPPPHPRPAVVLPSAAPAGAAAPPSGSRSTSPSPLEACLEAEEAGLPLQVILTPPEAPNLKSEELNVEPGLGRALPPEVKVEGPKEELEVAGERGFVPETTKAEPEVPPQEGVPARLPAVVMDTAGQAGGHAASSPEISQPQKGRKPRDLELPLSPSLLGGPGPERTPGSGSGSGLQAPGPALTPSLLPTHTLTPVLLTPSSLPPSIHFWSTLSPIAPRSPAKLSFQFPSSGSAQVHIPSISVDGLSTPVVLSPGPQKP
The following applies: protein: recombinant; tags: N-terminal GST; dsDNA, one strand shown. The essentials: as §1

Another assay has as its target T3, GABPA (Homo sapiens, UniProt Q06546 1-454).
T3 sequence: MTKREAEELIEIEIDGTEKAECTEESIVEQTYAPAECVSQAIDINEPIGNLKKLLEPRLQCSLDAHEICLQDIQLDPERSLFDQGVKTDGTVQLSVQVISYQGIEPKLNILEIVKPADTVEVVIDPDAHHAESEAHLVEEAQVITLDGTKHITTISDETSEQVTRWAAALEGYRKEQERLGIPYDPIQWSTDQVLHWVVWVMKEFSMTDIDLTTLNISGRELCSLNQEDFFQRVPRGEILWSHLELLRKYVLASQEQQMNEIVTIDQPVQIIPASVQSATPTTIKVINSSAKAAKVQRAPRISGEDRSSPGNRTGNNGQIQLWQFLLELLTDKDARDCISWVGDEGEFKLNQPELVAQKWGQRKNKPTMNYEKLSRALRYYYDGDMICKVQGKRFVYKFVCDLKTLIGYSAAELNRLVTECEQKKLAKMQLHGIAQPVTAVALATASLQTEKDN
The following applies: protein: recombinant; tags: N-terminal GST; dsDNA, one strand shown. The essentials:
as §1

The next assay concerns the target T4, ERG (Homo sapiens, UniProt P11308 1-479).
T4 sequence: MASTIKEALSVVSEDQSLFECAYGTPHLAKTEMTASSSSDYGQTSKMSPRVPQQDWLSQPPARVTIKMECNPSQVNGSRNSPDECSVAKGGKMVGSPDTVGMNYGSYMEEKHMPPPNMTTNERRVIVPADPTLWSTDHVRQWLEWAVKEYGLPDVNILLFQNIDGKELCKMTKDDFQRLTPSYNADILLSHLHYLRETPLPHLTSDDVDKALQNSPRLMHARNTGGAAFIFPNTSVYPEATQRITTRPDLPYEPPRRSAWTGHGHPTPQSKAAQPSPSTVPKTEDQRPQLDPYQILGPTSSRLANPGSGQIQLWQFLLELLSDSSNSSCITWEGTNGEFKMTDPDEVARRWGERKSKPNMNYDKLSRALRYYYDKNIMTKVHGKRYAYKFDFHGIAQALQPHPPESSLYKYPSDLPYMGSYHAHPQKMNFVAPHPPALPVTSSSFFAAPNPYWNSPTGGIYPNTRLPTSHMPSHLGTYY
The following applies: protein: recombinant; tags: N-terminal GST; dsDNA, one strand shown. The essentials:
as §1

The target in the next assay is ELF1 (Homo sapiens, UniProt P32519 1-619). The following applies: protein: recombinant; tags: N-terminal GST; dsDNA, one strand shown. The essentials:
as §1

The next assay concerns the target T5, EHF (Homo sapiens, UniProt Q9NZC4 1-300).
T5 sequence: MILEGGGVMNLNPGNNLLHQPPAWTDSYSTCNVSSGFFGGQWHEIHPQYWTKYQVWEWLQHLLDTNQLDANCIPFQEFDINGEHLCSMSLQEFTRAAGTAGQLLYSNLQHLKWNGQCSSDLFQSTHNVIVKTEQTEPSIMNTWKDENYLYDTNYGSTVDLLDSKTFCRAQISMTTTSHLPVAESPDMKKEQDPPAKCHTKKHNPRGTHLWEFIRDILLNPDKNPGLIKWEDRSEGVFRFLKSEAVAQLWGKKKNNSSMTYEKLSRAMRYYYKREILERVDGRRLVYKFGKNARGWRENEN
The settings on record: protein: recombinant; tags: N-terminal GST; dsDNA, one strand shown. The gist of the method:
as §1

A further assay deals with SPI1 (Homo sapiens, UniProt P17947 1-270). The following applies: protein: recombinant; tags: N-terminal GST; dsDNA, one strand shown. The essentials: as §1
For the next assay, the target named is SPIB (Homo sapiens, UniProt Q01892 1-262). The following applies: protein: recombinant; tags: N-terminal GST; dsDNA, one strand shown. The essentials: as §1
For the next assay, the target named is T6, ELK3 (Homo sapiens, UniProt P41970 1-407).
T6 sequence: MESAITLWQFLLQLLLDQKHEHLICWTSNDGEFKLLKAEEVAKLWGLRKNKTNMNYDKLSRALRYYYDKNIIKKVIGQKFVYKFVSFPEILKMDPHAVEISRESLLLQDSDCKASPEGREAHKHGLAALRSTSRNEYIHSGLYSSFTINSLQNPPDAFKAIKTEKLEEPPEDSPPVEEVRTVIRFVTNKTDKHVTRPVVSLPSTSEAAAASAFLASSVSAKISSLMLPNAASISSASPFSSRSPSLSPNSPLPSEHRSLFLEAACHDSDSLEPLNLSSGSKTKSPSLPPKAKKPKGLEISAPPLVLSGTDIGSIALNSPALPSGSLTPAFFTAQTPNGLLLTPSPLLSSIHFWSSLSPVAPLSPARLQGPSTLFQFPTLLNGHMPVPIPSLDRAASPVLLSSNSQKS
The settings on record: protein: recombinant; tags: N-terminal GST; dsDNA, one strand shown. The essentials: as §1

Another assay addresses T7, FEV (Homo sapiens, UniProt Q99581 1-238).
T7 sequence: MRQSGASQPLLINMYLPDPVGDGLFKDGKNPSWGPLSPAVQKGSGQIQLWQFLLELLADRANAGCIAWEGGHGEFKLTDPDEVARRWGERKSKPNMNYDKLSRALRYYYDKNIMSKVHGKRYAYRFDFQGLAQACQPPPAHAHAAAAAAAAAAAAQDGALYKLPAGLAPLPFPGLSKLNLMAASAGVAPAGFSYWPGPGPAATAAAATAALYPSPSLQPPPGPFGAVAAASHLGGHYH
The settings on record: protein: recombinant; tags: N-terminal GST; dsDNA, one strand shown. The essentials: as §1

A further assay concerns the target ETV5 (Homo sapiens, UniProt P41161 1-510). The following applies: protein: recombinant; tags: N-terminal GST; dsDNA, one strand shown. The essentials: as §1
The next assay deals with HSF1 (Homo sapiens, UniProt Q00613 1-529). The following applies: protein: recombinant; tags: N-terminal GST; chain copies: 3; dsDNA, one strand shown. The gist of the method: as §1
A further assay deals with T8, SPIC (Homo sapiens, UniProt Q8N5J4 1-248).
T8 sequence: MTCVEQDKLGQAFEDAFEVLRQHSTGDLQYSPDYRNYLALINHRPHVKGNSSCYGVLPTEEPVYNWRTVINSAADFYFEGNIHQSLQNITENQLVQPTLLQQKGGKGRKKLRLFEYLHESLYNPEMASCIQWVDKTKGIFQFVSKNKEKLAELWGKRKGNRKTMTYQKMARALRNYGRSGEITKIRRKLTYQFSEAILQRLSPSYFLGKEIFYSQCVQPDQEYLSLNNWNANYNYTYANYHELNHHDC
The settings on record: protein: recombinant; tags: N-terminal GST; dsDNA, one strand shown. The gist of the method:
as §1

A further assay has as its target ELF4 (Homo sapiens, UniProt Q99607 1-663). The settings on record: protein: recombinant; tags: N-terminal GST; dsDNA, one strand shown. The gist of the method: as §1
In a further assay the target is T9, ELK4 (Homo sapiens, UniProt P28324-2 1-405).
T9 sequence: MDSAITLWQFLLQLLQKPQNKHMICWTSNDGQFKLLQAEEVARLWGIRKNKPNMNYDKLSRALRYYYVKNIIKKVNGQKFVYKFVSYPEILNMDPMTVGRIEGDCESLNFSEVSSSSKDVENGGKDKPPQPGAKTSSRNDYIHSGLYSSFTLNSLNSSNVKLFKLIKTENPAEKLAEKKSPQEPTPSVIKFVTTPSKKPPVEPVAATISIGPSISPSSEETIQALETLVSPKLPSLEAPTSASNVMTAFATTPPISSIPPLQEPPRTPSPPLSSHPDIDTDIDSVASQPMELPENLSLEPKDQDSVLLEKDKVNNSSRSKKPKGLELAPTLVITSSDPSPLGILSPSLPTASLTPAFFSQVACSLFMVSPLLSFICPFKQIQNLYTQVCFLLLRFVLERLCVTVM
The following applies: protein: recombinant; tags: N-terminal GST; dsDNA, one strand shown. The essentials: as §1

The target of another assay is T10, ETV2 (Homo sapiens, UniProt O00321 1-342).
T10 sequence: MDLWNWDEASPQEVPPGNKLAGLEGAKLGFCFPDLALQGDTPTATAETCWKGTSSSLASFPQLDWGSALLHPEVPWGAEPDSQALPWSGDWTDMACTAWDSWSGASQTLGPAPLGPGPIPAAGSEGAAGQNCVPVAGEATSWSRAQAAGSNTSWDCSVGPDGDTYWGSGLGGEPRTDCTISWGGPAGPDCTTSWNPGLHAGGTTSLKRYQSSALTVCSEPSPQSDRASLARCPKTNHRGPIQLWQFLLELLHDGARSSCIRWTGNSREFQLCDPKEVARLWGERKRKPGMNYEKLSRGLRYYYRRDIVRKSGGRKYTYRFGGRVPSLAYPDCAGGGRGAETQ
The following applies: protein: recombinant; tags: N-terminal GST; dsDNA, one strand shown. The gist of the method:
as §1

For the next assay, the target named is T11, ELF3 (Homo sapiens, UniProt P78545 1-371).
T11 sequence: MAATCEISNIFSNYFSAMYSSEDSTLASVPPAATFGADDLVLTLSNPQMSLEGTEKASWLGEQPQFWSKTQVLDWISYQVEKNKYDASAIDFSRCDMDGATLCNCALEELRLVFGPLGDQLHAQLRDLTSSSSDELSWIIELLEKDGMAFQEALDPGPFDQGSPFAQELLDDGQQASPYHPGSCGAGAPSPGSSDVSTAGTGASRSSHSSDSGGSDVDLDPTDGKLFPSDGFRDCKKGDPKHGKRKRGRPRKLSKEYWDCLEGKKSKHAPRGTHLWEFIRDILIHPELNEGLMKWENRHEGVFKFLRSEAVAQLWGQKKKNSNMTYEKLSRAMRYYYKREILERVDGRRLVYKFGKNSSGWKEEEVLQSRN
The following applies: protein: recombinant; tags: N-terminal GST; dsDNA, one strand shown. The gist of the method:
as §1

Another assay concerns the target CRX (Homo sapiens, UniProt O43186 1-299). The following applies: protein: recombinant; tags: N-terminal GST; dsDNA, one strand shown. The gist of the method:
as §1

For another assay, the target named is ETV1 (Homo sapiens, UniProt P50549 1-477). The settings on record: protein: recombinant; tags: N-terminal GST; dsDNA, one strand shown. The gist of the method: as §1
Chain of ETV1 (P50549 whole entry): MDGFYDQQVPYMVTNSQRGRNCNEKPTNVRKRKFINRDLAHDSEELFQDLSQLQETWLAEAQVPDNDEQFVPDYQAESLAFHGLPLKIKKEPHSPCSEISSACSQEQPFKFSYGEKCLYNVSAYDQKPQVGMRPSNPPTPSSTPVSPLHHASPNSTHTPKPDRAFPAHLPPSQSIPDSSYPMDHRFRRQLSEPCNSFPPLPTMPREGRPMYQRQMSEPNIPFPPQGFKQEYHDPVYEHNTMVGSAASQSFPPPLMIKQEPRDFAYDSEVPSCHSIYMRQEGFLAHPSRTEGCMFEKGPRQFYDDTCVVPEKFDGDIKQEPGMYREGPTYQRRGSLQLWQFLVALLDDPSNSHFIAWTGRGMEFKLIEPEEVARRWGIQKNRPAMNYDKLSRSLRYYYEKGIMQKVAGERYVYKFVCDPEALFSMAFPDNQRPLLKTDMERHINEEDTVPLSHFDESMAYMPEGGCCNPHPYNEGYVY

Chain of CRX (O43186 whole entry): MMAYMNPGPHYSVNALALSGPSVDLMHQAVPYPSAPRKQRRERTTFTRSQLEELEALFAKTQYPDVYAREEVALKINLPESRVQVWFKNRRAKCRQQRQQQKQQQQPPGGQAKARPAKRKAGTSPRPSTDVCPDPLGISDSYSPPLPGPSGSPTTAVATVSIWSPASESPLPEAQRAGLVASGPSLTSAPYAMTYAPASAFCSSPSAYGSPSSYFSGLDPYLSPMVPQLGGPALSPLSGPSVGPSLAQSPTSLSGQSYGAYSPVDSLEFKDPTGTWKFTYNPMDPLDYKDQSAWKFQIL
Chain of ELF4 (Q99607 whole entry): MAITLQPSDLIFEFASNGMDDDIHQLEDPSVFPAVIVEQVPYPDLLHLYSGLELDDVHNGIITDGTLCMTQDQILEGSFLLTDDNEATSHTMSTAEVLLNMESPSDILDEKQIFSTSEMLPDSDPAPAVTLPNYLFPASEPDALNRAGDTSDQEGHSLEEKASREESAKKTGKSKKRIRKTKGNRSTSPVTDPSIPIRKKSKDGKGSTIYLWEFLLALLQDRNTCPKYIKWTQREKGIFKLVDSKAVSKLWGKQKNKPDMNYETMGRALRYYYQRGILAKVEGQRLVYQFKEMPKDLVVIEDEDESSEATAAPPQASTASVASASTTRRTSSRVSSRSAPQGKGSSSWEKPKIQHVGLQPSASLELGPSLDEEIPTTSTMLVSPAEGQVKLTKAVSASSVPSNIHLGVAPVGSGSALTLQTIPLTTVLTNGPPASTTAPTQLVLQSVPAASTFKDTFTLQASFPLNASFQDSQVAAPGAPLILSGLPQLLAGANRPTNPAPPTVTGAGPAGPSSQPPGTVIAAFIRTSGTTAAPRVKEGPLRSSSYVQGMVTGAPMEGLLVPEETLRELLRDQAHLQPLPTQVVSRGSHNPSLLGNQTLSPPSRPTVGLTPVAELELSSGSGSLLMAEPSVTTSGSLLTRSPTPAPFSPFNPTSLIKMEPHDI
Chain of HSF1 (Q00613 whole entry): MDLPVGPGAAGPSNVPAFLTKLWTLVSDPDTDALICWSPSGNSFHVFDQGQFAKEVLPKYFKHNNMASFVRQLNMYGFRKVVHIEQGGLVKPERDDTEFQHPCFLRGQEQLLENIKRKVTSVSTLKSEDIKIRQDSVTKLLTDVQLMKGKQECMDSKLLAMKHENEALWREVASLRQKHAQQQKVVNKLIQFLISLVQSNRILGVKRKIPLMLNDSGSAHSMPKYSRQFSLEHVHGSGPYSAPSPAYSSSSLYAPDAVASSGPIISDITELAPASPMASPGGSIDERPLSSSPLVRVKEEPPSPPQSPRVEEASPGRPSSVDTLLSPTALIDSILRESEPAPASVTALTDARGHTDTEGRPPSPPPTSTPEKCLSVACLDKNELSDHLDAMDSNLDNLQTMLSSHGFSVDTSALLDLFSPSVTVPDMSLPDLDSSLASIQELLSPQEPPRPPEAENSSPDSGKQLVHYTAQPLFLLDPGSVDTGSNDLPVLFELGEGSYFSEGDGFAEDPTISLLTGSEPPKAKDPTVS
Chain of ETV5 (P41161 whole entry): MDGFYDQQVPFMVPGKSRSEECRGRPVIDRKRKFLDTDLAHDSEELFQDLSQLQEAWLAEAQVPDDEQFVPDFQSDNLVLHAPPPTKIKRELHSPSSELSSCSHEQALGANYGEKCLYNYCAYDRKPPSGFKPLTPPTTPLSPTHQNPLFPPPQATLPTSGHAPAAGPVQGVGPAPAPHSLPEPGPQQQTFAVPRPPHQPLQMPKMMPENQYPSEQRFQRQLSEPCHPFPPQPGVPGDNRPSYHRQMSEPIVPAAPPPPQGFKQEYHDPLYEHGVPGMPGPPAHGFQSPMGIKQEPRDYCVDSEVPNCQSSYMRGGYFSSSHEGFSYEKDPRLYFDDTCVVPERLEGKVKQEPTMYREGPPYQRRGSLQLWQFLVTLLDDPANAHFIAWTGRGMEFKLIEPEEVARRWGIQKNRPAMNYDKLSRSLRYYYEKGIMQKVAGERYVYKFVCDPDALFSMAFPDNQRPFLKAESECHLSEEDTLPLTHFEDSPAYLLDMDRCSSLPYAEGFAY
Chain of ELF1 (P32519 whole entry): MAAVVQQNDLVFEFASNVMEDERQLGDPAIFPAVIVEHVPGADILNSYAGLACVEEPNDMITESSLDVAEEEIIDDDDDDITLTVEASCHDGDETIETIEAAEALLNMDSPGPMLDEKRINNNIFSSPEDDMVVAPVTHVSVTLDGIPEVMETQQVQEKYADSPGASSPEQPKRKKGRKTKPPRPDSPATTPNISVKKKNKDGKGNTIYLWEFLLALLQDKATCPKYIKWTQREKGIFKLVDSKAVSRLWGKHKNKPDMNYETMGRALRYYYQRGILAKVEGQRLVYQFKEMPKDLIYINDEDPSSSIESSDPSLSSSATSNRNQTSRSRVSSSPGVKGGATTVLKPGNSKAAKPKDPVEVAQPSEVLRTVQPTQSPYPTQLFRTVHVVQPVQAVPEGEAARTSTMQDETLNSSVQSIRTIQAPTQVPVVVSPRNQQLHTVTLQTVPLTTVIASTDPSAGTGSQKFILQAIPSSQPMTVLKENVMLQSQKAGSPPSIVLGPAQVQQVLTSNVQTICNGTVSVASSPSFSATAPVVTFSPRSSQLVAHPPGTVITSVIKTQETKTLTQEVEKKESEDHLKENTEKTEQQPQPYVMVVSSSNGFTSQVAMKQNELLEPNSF
Chain of SPIB (Q01892 whole entry): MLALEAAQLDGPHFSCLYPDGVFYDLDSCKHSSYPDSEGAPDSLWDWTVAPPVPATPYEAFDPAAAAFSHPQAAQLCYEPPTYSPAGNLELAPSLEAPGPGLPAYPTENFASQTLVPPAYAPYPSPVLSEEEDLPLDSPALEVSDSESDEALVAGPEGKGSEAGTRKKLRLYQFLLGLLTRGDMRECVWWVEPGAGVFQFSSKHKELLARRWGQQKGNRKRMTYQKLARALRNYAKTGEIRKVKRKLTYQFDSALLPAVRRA

Consider CGGCTT, for which the binding signal in the assay with FLI1 was 1.17 fold enrichment (6-mer frequency, TF over GST control); with ELK1, 1.2 fold enrichment (6-mer frequency, TF over GST control); with GABPA, 1.12 fold enrichment (6-mer frequency, TF over GST control); with ERG it was 1.19 fold enrichment (6-mer frequency, TF over GST control); with ELF1 it was 1.13 fold enrichment (6-mer frequency, TF over GST control); with EHF, 1.13 fold enrichment (6-mer frequency, TF over GST control). Besides, the binding signal was 1.17 fold enrichment (6-mer frequency, TF over GST control) in the assay with SPI1; 1.18 fold enrichment (6-mer frequency, TF over GST control) with SPIB; 1.12 fold enrichment (6-mer frequency, TF over GST control) with ELK3; 1.14 fold enrichment (6-mer frequency, TF over GST control) with FEV; 1.16 fold enrichment (6-mer frequency, TF over GST control) with ETV5; 1.35 fold enrichment (6-mer frequency, TF over GST control) with HSF1. For the same sequence, the binding signal with SPIC was 1.13 fold enrichment (6-mer frequency, TF over GST control); with ELF4, 1.1 fold enrichment (6-mer frequency, TF over GST control); with ELK4, 1.09 fold enrichment (6-mer frequency, TF over GST control); with ETV2, 1.27 fold enrichment (6-mer frequency, TF over GST control); with ELF3, 1.15 fold enrichment (6-mer frequency, TF over GST control); with CRX, 1.95 fold enrichment (6-mer frequency, TF over GST control). The binding signal in the assay with ETV1 is 1.2 fold enrichment (6-mer frequency, TF over GST control).
